G9a inh: qHTS Assay for Inhibitors of Histone Lysine Methyltransferase G9a. Histone-lysine N-methyltransferase EHMT2 (Homo sapiens), Q96KQ7. G9a H3K9 monomethylation, AlphaScreen, 2 h. Potency, µM (highest dose often 102 µM), without a hit: top-dose activity, negative = inhibition, usual class: inhibitors. hit rate 8.8% among 350,000. AID 504332, 2011; note: % is set by controls: 0 for no effect and ±100 for the full control effect; nearly all actives have a fitted effect of over 75% in size
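Signal arises when biotinylated H3K9 peptide, once monomethylated, bridges streptavidin donor and antibody-captured acceptor beads. Enzyme at 20 nM was preincubated 15 min with test compounds; peptide 500 nM and SAM 20 uM then reacted for 2 h.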
PLK1 PBD inh: qHTS for Inhibitors of PLK1-PDB (polo-like kinase 1 - polo-box domain): Primary Screen; Serine/threonine-protein kinase PLK1 (Homo sapiens), P53350; Potency, µM, for the others: max response, negative = inhibition, hits mostly inhibitors; Plk1 PBD binding of FITC phosphopeptide, fluorescence polarization; hit rate 2.8% among 360,000; note: series mostly up to about 57 µM; % is set by controls: 0 for no effect and ±100 for the full control effect; nearly all actives have a fitted effect of over 65% in size
Target sequence (P53350 whole entry, looked up, the tested form may be a part): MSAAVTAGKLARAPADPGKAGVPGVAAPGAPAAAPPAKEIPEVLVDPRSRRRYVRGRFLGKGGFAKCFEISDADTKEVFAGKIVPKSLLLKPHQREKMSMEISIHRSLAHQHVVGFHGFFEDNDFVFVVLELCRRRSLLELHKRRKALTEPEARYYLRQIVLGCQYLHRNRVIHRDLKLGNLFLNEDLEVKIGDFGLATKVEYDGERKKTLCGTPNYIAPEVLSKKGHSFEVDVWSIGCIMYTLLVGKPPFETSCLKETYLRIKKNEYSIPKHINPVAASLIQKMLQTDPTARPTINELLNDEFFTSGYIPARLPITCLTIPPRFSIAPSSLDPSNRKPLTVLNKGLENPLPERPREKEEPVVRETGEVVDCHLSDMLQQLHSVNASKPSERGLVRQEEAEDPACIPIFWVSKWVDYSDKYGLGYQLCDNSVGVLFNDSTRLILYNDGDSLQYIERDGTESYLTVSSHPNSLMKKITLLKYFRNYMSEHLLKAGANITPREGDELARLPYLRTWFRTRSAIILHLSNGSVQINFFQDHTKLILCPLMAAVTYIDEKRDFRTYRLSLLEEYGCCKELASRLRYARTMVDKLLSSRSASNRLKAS
12-LOX inh: Primary qHTS assay for inhibitors of human arachidonate 12S-lipoxygenase (ALOX12): Round 2. hit rate 1.1% among 580,000. AID 1671190, 2021. purified 12hLO, xylenol orange hydroperoxide absorbance. Polyunsaturated fatty acid lipoxygenase ALOX12 (Homo sapiens), P18054. Potency, µM (doses to about 108 µM), for the others: at the top dose activity change, negative = inhibition, usual class: inhibitors; note: % is set by controls: 0 for no effect and ±100 for the full control effect
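Hydroperoxide product was detected by ferrous iron/xylenol orange as the 573 to 405 nm absorbance ratio. Arachidonic acid at 40 uM (final) was turned over for 30 min at room temperature by 150 nM human 12hLO, pH 7.0 Hepes buffer, after 15 min compound preincubation.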
BAZ2B inh: qHTS Assay for Inhibitors of BAZ2B | AlphaScreen BAZ2B-H3K14Ac peptide displacement | hit rate 4.4% among 360,000 | AID 504333, 2011 | Potency, µM (top dose mostly 114 µM), inactives show at the highest dose activity change, negative = inhibition, hits mostly inhibitors; note: % is set by controls: 0 for no effect and ±100 for the full control effect; nearly all actives have a fitted effect of over 60% in size
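In this displacement format the biotinylated H3(5-23) peptide acetylated at Lys14 serves as ligand at 50 nM, with BAZ2B at 50 nM in PBS pH 7.4 containing 0.01% Tween-20. Donor and acceptor beads are 10 ug/mL final.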
HP1b binding inh: HTS for Inhibitors of HP1-beta Chromodomain Interactions with Methylated Histone Tails | AlphaScreen HP1-beta / biotin-H3K9me3 peptide binding | AID 540317, 2011 | Chromobox protein homolog 1 (Homo sapiens), P83916 | hit rate 0.56% among 390,000 | Potency, µM (doses to about 114 µM), for inactives: at the top dose activity change, negative = inhibition, usual class: inhibitors; note: nearly all actives have a fitted effect of over 70% in size
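Compound inhibition of the preformed complex between 50 nM HP1-beta and 50 nM biotinylated H3K9me3 peptide was read by AlphaScreen. Buffer was PBS pH 7.4 with 0.01% Tween-20. Incubations ran 30 min at room temperature, with 10 ug/mL donor/acceptor beads.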
JMJD2A Tudor inh: qHTS Assay for Inhibitors of JMJD2A-Tudor Domain; Lysine-specific demethylase 4A (Homo sapiens), O75164; AlphaScreen JMJD2A-Tudor / H3K4me3 peptide binding; Potency, µM (doses to about 114 µM), without a hit: at the highest dose activity change, negative = inhibition, actives largely listed as inhibitors; hit rate 4.4% among 390,000; note: % is set by controls: 0 for no effect and ±100 for the full control effect; nearly all actives have a fitted effect of over 50% in size
Active calls of the source: *; ? = inconclusive; . = not tested or not shown; [ ] = another dose, or the depositor's remark. Most compounds without a hit are left out; they make up all but 9% or so of the library. Calls come from the whole dose curve; as a rule, active = well fitted curve in the direction sought with a large enough effect; inconclusive = small, poorly fitted or top-dose-only effect, or another doubt; inactive = no such curve, though single readings can be large; an effect the other way counts as inactive or inconclusive. Potency is the fitted concentration of half-maximal effect.

SMILES	G9a inh	PLK1 PBD inh	12-LOX inh	BAZ2B inh	HP1b binding inh	JMJD2A Tudor inh
Cc1cccc2sc(NC(=O)C3CCN(S(=O)(=O)c4cc([N+](=O)[O-])ccc4Cl)CC3)nc12	7.9µM*	?	40µM*	?	?	14µM*
C#CCOCCOCCOCCNc1nc(N2CCN(C(=O)[C@H](CCC(=O)O)n3cc(C(N)CC(C)C)nn3)CC2)nc(N2CCN(C(=O)[C@H](Cc3cc4ccccc4[nH]3)n3cc(C(N)[C@H](C)CC)nn3)CC2)n1 (stereo not given in full)	?	-10%	.	50µM*	16%	56µM*
O=S1(=O)CCOC[C@H](Cc2ccccc2)N1Cc1cccc(C(F)(F)F)c1	.	-15%	-3%	.	60%	20%
CCCc1noc(-c2ccn3c(CNC(=O)Cc4ccccc4Cl)nnc3c2)n1	.	.	45µM*	.	.	.
CCCc1cc2c(cc1NC(=O)Cc1ccccc1)OCO2	.	-13%	5%	.	12%[57 µM]	-6%
Cc1ccc(C(=O)OCc2cc3ccccc3[nH]c2=O)cc1	-5%	4%	10%	2%	16%	-12%
CCOC(=O)C1CCCN(c2c(C(=O)c3ccccc3)cnc3ccc(OC)cc23)C1 (stereo not given)	56µM*	-21%	-70%	?	39%	-32%
CN(CC(=O)Nc1cccc(F)c1)C(=O)c1cc(-c2cccs2)nn1-c1ccccc1	50µM*	-11%	-27%	?	14%	-23%
Cc1ccccc1-n1c(C)cc(/C=C(\C#N)C(=O)NCC2CCCO2)c1C (stereo not given)	-1%[59 µM]	-9%	?	-39%	5%	0%[57.1 µM]
Cc1nn(C)c(NC(=O)c2ccc(Cl)cc2)c1Cl	-2%	0%	-27%	-11%	35%	5%
CCCCCCC(=O)Nc1nc(C)c(-c2csc(Nc3cc(OC)ccc3OC)n2)s1	?	-15%	-21%	?	-13%	50µM*
CSc1nc(C)c(C(=O)C[n+]2ccccc2C)cc1C#N	3%	15µM*	0%	3%	16%	-6%[11.4 µM]
CCOc1ccc(-c2ccc(NS(=O)(=O)c3ccc([N+](=O)[O-])cc3)cc2)nn1	-5%[59 µM]	0%	-25%	-21%	10%	-18%
CCC(=O)Nc1ccc2c(c1)nc(CCN1CCC(C)CC1)n2C	5%	1%	1%	5%	71%	5%
Clc1ccc(-c2nn3c(C4COc5ccccc5O4)nnc3s2)cc1 (stereo not given)	7.1µM*	21µM*	?	-22%	?	-23%
Cc1sc2nc(CSCC(=O)NC(C)(C)C)[nH]c(=O)c2c1C	-7%	-1%	469%	-17%	18%	-15%
N#C/C(=C\c1ccc[nH]1)C(=O)c1ccccc1	7%[2.33 µM]	-10%	-25%	-23%	19%	-20%
CN1CCN(C(=S)c2ccc(-c3cc(Cl)ccc3Cl)o2)CC1	32µM*	-4%	?	28µM*	?	35µM*
N#CC1=C(N)NC(=S)C(C(N)=O)C1c1ccc(Cl)cc1Cl (stereo not given)	?	19µM*	?	-29%	3%	?
CN(C)c1ccc(/C=N/NC(=O)c2cccc(C(=O)N/N=C/c3ccc(N(C)C)cc3)n2)cc1	-8%[12.7 µM]	-7%	-2%	-1%	39%	-8%
Cc1ccc(C)c(NC(=O)c2ccccn2)c1	11%[12.7 µM]	-5%	-7%	19%	13%	?
C=CCSc1nnc(NC(=O)CSc2nc3ccccc3[nH]2)s1	1.8µM*	-16%	-5%	-8%	27%	1%
N/C(=N\OC(=O)c1cccc(Br)c1)c1ccccn1	?	-7%	0%	-35%	45%	-3%
O/N=C1\CCSc2ccc(F)cc21	.	1%	138%	-8%	40%	3%
CC1=Nc2cccc3cccc(c23)N1C	?	-3%	20%	-38%	?	-25%
SMILES	G9a inh	PLK1 PBD inh	12-LOX inh	BAZ2B inh	HP1b binding inh	JMJD2A Tudor inh
CCCCCC(=O)NNC(=O)Cc1ccc([N+](=O)[O-])cc1	-40%	-7%	8%	7%	6%	-10%
CCOC(=O)c1cc(CC)sc1NC(=O)c1ccc2c(c1)OCCO2	7%[12.7 µM]	21µM*	-23%	44%	74%	-1%[11.4 µM]
Cc1ccc(S(=O)(=O)NN2C(=O)/C(=C/c3cccn3C)SC2=S)cc1	45µM*	.	.	50µM*	.	.
COc1ccc(COc2cccc3ccc(C)nc23)cc1F	28%	-8%	-12%	15%	29%	0%
COc1cccc2sc(NNC(=O)C3=COCCO3)nc12	13µM*	-17%	2%	4%	36%	-21%
CC(C)Oc1cc(F)ccc1-c1cc(C(=O)NCCCn2ccnc2)[nH]n1	.	-13%	6%	.	.	.
O=C(NCCc1ccc(Cl)cc1)c1cnc2n(c1=O)CCS2	45µM*	-16%	-3%[57.4 µM]	11%	23%	-21%
O=C1C2=C(Nc3ccccc3SC2c2ccc(Cl)c(Cl)c2)c2ccccc21 (stereo not given)	13µM*	.	-12%	.	?	8.9µM*
CCn1c(CNc2ccc(Cl)cc2)nnc1SCCN1CCCCC1	1%[59 µM]	-3%	480%	11%	36%	-5%
O=C(Oc1ccc(N2C(=O)C3C4CCC(C4)C3C2=O)cc1)c1ccco1 (stereo not given)	28%	2%	8%	-14%	25%	-3%
O=C(O)c1cccc(N2C(=O)/C(=C/c3ccc([N+](=O)[O-])cc3)C=C2c2ccccc2)c1	16µM*	?	35µM*	40µM*	-26%	25µM*
CNC(=O)[C@@]1(C)C=C[C@@H](Cc2ccccc2)N1C(=O)OC	79µM*	-12%	0%	-16%	0%	-24%
CC(C)c1cnc(-c2ccccc2)[nH]1	.	.	9%[12.5 µM]	.	.	.
CC(C)COc1ccc(C(=O)OCC[N+]2(C)CCOCC2)cc1	.	.	5.6µM*	.	.	.
CCOC(=O)C1CCCN(c2c(NCCCN(C)c3ccccc3)c(=O)c2=O)C1 (stereo not given)	56µM*	2%	?	0%	34%	-13%
CN(C1=C(NC(=O)c2ccccc2)C(=O)c2ccccc2C1=O)C1CCS(=O)(=O)C1 (stereo not given)	?	?	?	50µM*	-15%	?
CC(O)(c1cccc(F)c1)c1nc(/C=C/c2ccccc2)cs1 (stereo not given)	.	-7%	?	.	.	.
CN(C)CCNC(=O)c1nc(-c2ccccc2)cc2[nH]ccc12	.	.	5%[176 µM]	.	.	.
COc1ccccc1/C=C/C=C(/C#N)C(=O)Nc1ccccc1C(=O)O	.	.	7.1µM*	.	.	.
CCCN(CCC)C(=O)Cc1coc2ccc3ccccc3c12	50µM*	-10%	-8%	-4%	34%	7%
CCCS(=O)(=O)c1c(S(=O)(=O)CCC)c2c(N)cccn2c1C(=O)c1ccc(Br)cc1	11µM*	-2%	6.3µM*	-39%	-6%	?

Bioassay records deposited in PubChem by National Center for Advancing Translational Sciences (NCATS).
